Active and inactive are the calls of the source.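 How the source made its calls: active means compound that raised the calcium level needed for half-maximal fiber tension by more than 10% versus solvent alone; inactive means the rest.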
Test: RTF inhibitors shifting pCa50 of muscle force – permeabilized porcine cardiac fibers, force transducer, powder samples, mechanism study for cardiac RTF inhibitor project, late-stage follow-up (AID 602245)
Details: pig permeabilized cardiac fiber tension, pCa50 shift, at 10 µM; delta pCa50: measured here: shift in calcium sensitivity, stronger effect = lower value; fold change of Ca2+ KD: stronger effect = higher value; maximal force change: measured here: effect on maximal fiber force

Which results are given for `NCCCCCCNS(=O)(=O)c1cccc2c(Cl)cccc12`?
delta pCa50: -0.116; fold change of Ca2+ KD: 1.31 (active); maximal force change: -4.5%

Reference: PubChem BioAssay AID602245 (The Scripps Research Institute Molecular Screening Center, 2012)
